A selection: hits, their analogues and other compounds. The true share with any hit is near 2.5%.
Cruzain Triton: qHTS Assay for Promiscuous and Specific Inhibitors of Cruzain (with detergent). Cruzipain (Trypanosoma cruzi), P25779. purified cruzain, Z-FR-AMC fluorescence, 0.01% Triton. Potency, µM, inactives show max response, negative = inhibition, actives largely listed as inhibitors. 200,000 compounds, 0.43% hits. AID 1478, 2009;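 note: plate controls were neutral wells for no effect and buffer without enzyme for full effect; nearly all actives have a fitted effect of over 40% in size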
Target sequence (P25779 123-467 limits assumed): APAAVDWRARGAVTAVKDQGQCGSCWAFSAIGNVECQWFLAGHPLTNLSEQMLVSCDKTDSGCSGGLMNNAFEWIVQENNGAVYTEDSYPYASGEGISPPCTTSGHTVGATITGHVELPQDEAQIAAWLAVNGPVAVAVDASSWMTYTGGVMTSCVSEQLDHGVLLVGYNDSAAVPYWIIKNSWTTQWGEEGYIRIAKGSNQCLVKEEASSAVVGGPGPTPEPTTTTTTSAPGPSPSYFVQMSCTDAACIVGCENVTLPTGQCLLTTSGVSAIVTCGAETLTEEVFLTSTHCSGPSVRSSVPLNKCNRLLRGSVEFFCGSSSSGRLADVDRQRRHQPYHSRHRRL
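Purified cruzain (1.5 nM final) was preincubated with compounds for 15 min at room temperature in 100 mM sodium acetate pH 5.5, 5 mM DTT, 0.01% Triton X-100. Reaction started with 2 uM Z-FR-AMC; AMC fluorescence change over 60 s gave activity.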
Cruzain inh noDet: qHTS Assay for Promiscuous and Specific Inhibitors of Cruzain (without detergent); 200,000 compounds, 2.3% hits; purified cruzain, Z-FR-AMC fluorescence, no detergent; Cruzipain (Trypanosoma cruzi), P25779; Potency, µM, without a hit: max response, negative = inhibition, most hits filed as inhibitors;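 note: plate controls were enzyme without inhibitor for no effect and buffer without enzyme for full effect; nearly all actives have a fitted effect of over 40% in size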
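Purified cruzain at 1.5 nM, pre-incubated 15 min with compound at room temperature in 100 mM sodium acetate pH 5.5, 5 mM DTT, 0.00005% Triton X-100. Reaction started with 2 uM Z-FR-AMC; AMC fluorescence increase over 60 s gives rate.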
* hit, by the source's call; ? = inconclusive. Calls come from the whole dose curve; as a rule, active = well fitted curve in the direction sought with a large enough effect; inconclusive = small, poorly fitted or top-dose-only effect, or another doubt; inactive = no such curve, though single readings can be large; an effect the other way counts as inactive or inconclusive. Potency is the fitted concentration of half-maximal effect.

SMILES	Cruzain Triton	Cruzain inh noDet
O=C(/C=C/c1cccc([N+](=O)[O-])c1)c1cccs1	-2.0%	-1.0%
COc1ccc2cc(C(=O)N/N=C/c3sc4ccccc4c3O)ccc2c1	28.2µM*	?
Cc1cc(C)c(NC(=O)CSc2nc(=O)[nH]c3c2CCCC3)c(C)c1	-0.3%	12.6%
CC(=O)Nc1cc(C(=O)NCc2ccc(F)cc2)ccc1Sc1ccc(C)cc1	0.5%	1.2%
COc1ccccc1CNC(=O)c1ccc2nc3[nH]c4ccccc4c3nc2c1	-2.5%	?
CCn1cc(C(=O)N(C)c2cc(C)ccc2C)c2cc(OC)c(OC)cc2c1=O	-3.1%	-3.2%
CC(NC(=O)c1ccccc1)(C(=O)O)C(=O)O	1.0%	8.3%
COCCOC(=O)C1=C(C)NC(=O)NC1c1cn(-c2ccccc2)nc1-c1ccccc1 (configuration not stated)	-4.2%	1.2%
COc1ccc(-c2cc3nnc(-c4ccccc4)nc3s2)cc1	-2.0%	3.16µM*
O=C1CSC2(C(=O)N(Cc3c(F)cccc3Cl)c3ccccc32)N1c1ccc(F)c(F)c1 (configuration not stated)	-7.2%	-19.4%
Cc1ccc(OCC(=O)OCc2cc(=O)n3nc(C4CCCCC4)sc3n2)cc1C	-5.0%	-2.4%
O=C(Nc1nc(-c2ccncc2)cs1)c1ccc(S(=O)(=O)N2CCOCC2)cc1	1.5%	5.0%
COc1ccc(C(=O)c2sc3nc(-c4ccccc4)ccc3c2N)cc1OC	-5.0%	1.7%
O=C(CSc1nc2ccccc2s1)N1c2ccccc2Sc2ccc(Cl)cc21	5.5%	15.8µM*
Cc1csc2nc(COC(=O)CNC(=O)c3ccccc3Cl)cc(=O)n12	25.1µM*	20µM*
COCc1cc(C)nc2c1C(=O)NC(c1ccc(C)cc1)N2Cc1ccccc1 (configuration not stated)	0.5%	0.7%
N#Cc1cccc(-c2cncnc2NCc2ccccc2)c1	3.3%	1.0%
COc1cccc(Nc2sc(C(=O)c3ccc(F)cc3)c(N)c2C(=O)NCc2ccc(Cl)cc2)c1	-3.1%	-16.1%
O=C(COc1ccc2ccccc2c1)NNC(=O)Cc1ccccc1	-4.1%	-1.9%
c1cc2cn[nH]c2cc1NC1CCCCCC1	-4.2%	-8.0%
COc1cccc(-n2c(SCC(N)=O)nc3c(oc4ccccc43)c2=O)c1	-1.6%	4.9%
CCOc1ccc(-c2nc(SCC(=O)NC3CCCC3)c(-c3ccccc3)[nH]2)cc1OC	-9.2%	?
O=C(C1=C[C@@H]2[C@H]3C(=O)N(c4ccccc4Cl)C(=O)[C@H]3[C@@H](C(=O)c3ccc(Cl)cc3)N2C=C1)c1ccccc1	-7.7%	-23.8%
O=C(c1ccc2c(c1)N(Cc1ccccc1F)C(=O)c1ccccc1S2(=O)=O)N1CCC(Cc2ccccc2)CC1	-0.5%	-3.7%
N#Cc1cccc(NC(=O)CSc2ccccc2)c1	3.2%	-15.6%
SMILES	Cruzain Triton	Cruzain inh noDet
CCOc1ccc(-n2cc(-c3ccccc3)c3c(NCc4ccc(F)cc4)ncnc32)cc1	-0.1%	-6.5%
N/C(Cc1ccc(Cl)cc1)=N\OC(=O)c1cccc2ccccc12	-2.5%	-0.4%
Nc1cccc(C(=O)OCC(=O)c2ccccc2)c1	-1.6%	-3.0%
Cc1nnc(SCC(=O)Nc2ccc(S(=O)(=O)N3CCCC3)cc2)n1N	2.5%	-5.6%
Cc1csc2nc(COC(=O)c3cccc(NC(=O)COc4ccc(Cl)cc4)c3)cc(=O)n12	-0.5%	-2.4%
CC(=O)Nc1ccc(-c2c(C)cc3oc(=O)cc(-c4ccccc4)c3c2C)cc1	-1.0%	-22.2%
O=S(=O)(c1ccc(Cl)cc1)n1ccc(-c2cccc(OCc3c(F)cccc3Cl)c2)n1	3.6%	20µM*
Cc1cccc(NC(=O)CN2C(=O)N/C(=C/c3cc(C)n(C(C)C)c3C)C2=O)c1	-3.5%	-20.4%
O=C(c1cccc(F)c1)N1CCC2(CC1)CN(c1ncccn1)C2	-0.3%	-9.1%
O=Cc1c2[nH]c3ccccc3c2cc2[nH]c3ccccc3c12	0.6%	25.1µM*
CCNC(=S)NNC(=O)c1cc(-c2ccc(OC)cc2)nc2ccccc12	-1.1%	23.2%
Cc1ccc(C(=O)c2coc3c2C(=O)C(=O)c2ccccc2-3)cc1	-1.6%	12.6µM*
Nc1c(-c2cccs2)cnn1-c1nc(-c2ccc(F)cc2)cs1	5.7%	-21.2%
Cc1cccc(N(C)C(=O)c2cc3c(=O)oc4ccc(C)cc4c3s2)c1	3.2%	-5.7%
Cc1c(C(=O)Nc2ccc(F)cc2)oc2ccc(S(=O)(=O)N3CCCCCC3)cc12	-0.4%	31.6µM*
COc1ccc(/C=C(\C#N)C(=O)Nc2cc(S(=O)(=O)N3CCOCC3)ccc2N2CCCC2)cc1	-17.1%	?
O=C(Cn1c(=O)oc2cc(S(=O)(=O)NCc3ccccc3)ccc21)NCc1ccccc1Cl	-2.7%	-4.5%
Cc1cccc(-c2nnn3c2nc(NCCc2ccc(S(N)(=O)=O)cc2)c2ccccc23)c1	-1.5%	?
O=C(CSc1nnc(-c2cccs2)n1-c1cccc(Cl)c1)c1cccc2c1OCCO2	2.0%	25.1µM*
COc1cccc(-c2nccc(-n3ccnc3)n2)c1	-0.1%	10.1%
O=C(NCc1ccccc1)c1ccc2c(c1)N(Cc1cccc(Cl)c1)C(=O)c1ccccc1S2(=O)=O	-2.8%	?
COc1ccc(C(=O)c2ccc(Cl)cc2)cc1	-2.7%	5.9%
Cc1cc(C(=O)CSc2nnc(N)s2)c(C)n1CCc1ccc(Cl)cc1	-1.1%	?
COc1cccc(C2=NS(=O)(=O)N(C)C(C(=O)Nc3ccccc3SC)=C2)c1	-1.2%	12.6µM*
CCc1ccc(-c2csc(NC(=O)COC(=O)CCc3nc4ccccc4s3)n2)cc1	-3.4%	12.6µM*
SMILES	Cruzain Triton	Cruzain inh noDet
O=C(CNC(=O)c1ccccc1Cl)OCc1cc(=O)n2ccsc2n1	25.1µM*	12.6µM*
O=C1NC(=S)S/C1=C\c1ccc(SCc2ccco2)o1	15.8µM*	?
Cc1cc(NC(=O)COC(=O)C(Cc2ccccc2)NC(=O)c2ccco2)no1 (configuration not stated)	28.2µM*	25.1µM*
CCOC(=O)N1CCN(Cc2ccccn2)CC1	-1.2%	-4.0%
COc1ccc(OC)c(NC(=O)c2ccc3c(=O)n(CCc4ccccc4)c(=S)[nH]c3c2)c1	0.8%	10µM*
CCOC(=O)c1sc(NC(=O)COC(=O)CNC(=O)c2ccco2)c(C(=O)OCC)c1C	-13.7%	?
O=C(C1=C[C@@H]2[C@H]3C(=O)N(c4cccc(Cl)c4)C(=O)[C@H]3[C@@H](C(=O)c3ccc(Cl)cc3)N2C=C1)c1ccccc1	0.3%	15.8µM*
COc1ccc(C(=O)N=c2sc3cc(Cl)ccc3n2C)cc1	-1.0%	-7.3%
O=C(Cc1csc(Nc2nc(=S)[nH]c3ccccc23)n1)NCc1ccccc1Cl	3.1%	?
Cc1ccc(C)c(NC(=O)n2ncc3cc(Cl)ccc32)c1	-3.5%	-1.4%
COc1cc(NCc2ccc3nc(N)nc(N)c3c2C)cc(OC)c1OC	-3.1%	-16.8%

From PubChem
